For this test, the system named is MIWI (PIWIL1) piRISC loaded with L1MC piRNA (30 nt). Description: pre-steady-state target cleavage rate (min^-1); MIWI and MILI are mouse PIWI proteins and EfPiwi is from a freshwater sponge; tags in brackets are library labels; higher = faster piRNA-guided slicing of the target. Particulars: guide: L1MC piRNA 5'p-UAACUAAAUACUAUGCAAGCUGUAGGUCCU
As to the method:
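Cleave-'n-Seq: a library of target RNAs (target site embedded in constant flanks, ACAGCATTCCGCGTTAGTGATATCCG... 5' flank; DNA-blocked outside the site) at 0.1 nM was incubated with 1 nM active mouse MILI or MIWI piRISC (synthetic 5'-monophosphorylated piRNA guide) with or without 500 nM mouse GTSF1 at 33 °C for 1 min to 16 h. Uncleaved targets were sequenced and normalised to non-target controls, and the pooled three trials were fitted to a burst-and-steady-state model to give the pre-steady-state cleavage rate (min^-1; k3 is constrained to at most 1e-4). Sequence is the target site only; target names encode pairing extent (gX:gY) and contiguous / 1-mismatch / 2-mismatch / bulge geometry. Fits with R² ≤ 0 are excluded.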

The mark [1] stands for this setting: auxiliary factor: 500 nM mouse GTSF1.
[2] abbreviates: auxiliary factor: none (no GTSF1).

± gives the standard deviation. Whole data set: some 8,200 sequences, median “pre-steady-state target cleavage rate” near 0.024, cut for the highest 2% near 1.3. This excerpt belongs to a sample that is enriched for the highest values.

As to UCCUCCUACAGCAUGCAUAGUAUUUAGAAA, the “pre-steady-state target cleavage rate” value under setting [1] was 0.485 ± 0.066.

As for UCCUGGUACACCUUGCAUAGUUUUUAGUUA, the “pre-steady-state target cleavage rate” value reads like this: under setting [1], 0.0764 ± 0.027; under setting [2], 0.0132 ± 0.0038.

With ACGACCUACAGCAUGCAUAGUAUUUAGUUA, the “pre-steady-state target cleavage rate” value is, setting by setting: under setting [1], 1.43 ± 0.053; under setting [2], 0.082 ± 0.021.

For UCCUGCUCACAGCUUGCAUAGUAUUUAGUUA, the “pre-steady-state target cleavage rate” value by setting is: under setting [1], 1.37 ± 0.076; under setting [2], 0.0748 ± 0.014.

In the case of AGGAGGUACAGCUUGCAUAGUAUUUAGUAA, the “pre-steady-state target cleavage rate” value turned out to be 0.803 ± 0.079 under setting [1] and 0.0437 ± 0.0095 under setting [2].

With UCGACCUACAGCUUGGUUAGUAUUUAGUUA, the “pre-steady-state target cleavage rate” value under setting [1] came to 1.42 ± 0.058 and the “pre-steady-state target cleavage rate” value under setting [2] was determined as 0.00908 ± 0.0026.

On to ACCUCCUACAGCUUGCAUAGUAUUUAGUAA, for which the “pre-steady-state target cleavage rate” value by setting is: under setting [1], 0.85 ± 0.046; under setting [2], 0.0351 ± 0.0072.

In the case of UCCUGGAUGAGCUUGCAUAGUAUUUUCUAA, under setting [1], the “pre-steady-state target cleavage rate” value turned out to be 0.222 ± 0.052.

UCCUGGUACAGGUUGCAUAGUAUUUACUUA: the “pre-steady-state target cleavage rate” value is 0.125 ± 0.035 under setting [1] and 0.00733 ± 0.003 under setting [2].

As for UCCUGGAACAGCUUGCAUAGUAUUUAGAUA, the “pre-steady-state target cleavage rate” value reads like this: under setting [1], 0.406 ± 0.042; under setting [2], 0.0172 ± 0.0058.

Consider UGGACCUACAGCUUGCUUAGUAUUUAGUAA, for which the “pre-steady-state target cleavage rate” value by setting is: under setting [1], 1.03 ± 0.073; under setting [2], 0.0335 ± 0.0097.

For the sequence UCGACCUUCAGCUUGGAUAGUAUUUAGUUA, the “pre-steady-state target cleavage rate” value by setting is: under setting [1], 1.49 ± 0.05; under setting [2], 0.0525 ± 0.0074.

With AGCACGUACAGCUUGCAUAGUAUUUAGUUA, the “pre-steady-state target cleavage rate” value under setting [1] is 1.28 ± 0.043 and the “pre-steady-state target cleavage rate” value under setting [2] was 0.064 ± 0.011.

UCCACCGUACAGCUUGCAUAGUAUUUAGUUA: the “pre-steady-state target cleavage rate” value runs as follows: under setting [1], 1.18 ± 0.054; under setting [2], 0.0628 ± 0.012.

Consider AGGACCUUCUGCUUGCAUAGUAUUUAGUUA, for which the “pre-steady-state target cleavage rate” value came to 1.24 ± 0.042 under setting [1] and 0.082 ± 0.015 under setting [2].

On to UCCACCUUCAGCUUGCAUAGUAUUUAGUUA, for which the “pre-steady-state target cleavage rate” value reads like this: under setting [1], 0.933 ± 0.045; under setting [2], 0.0531 ± 0.0087.

With UCGACCUACUGCAUGCAUAGUAUUUAGUUA, the “pre-steady-state target cleavage rate” value stood at 1.33 ± 0.056 under setting [1] and 0.0324 ± 0.0055 under setting [2].

Consider UCCACCCUACAGCUUGCAUAGUAUUUAGUUA, for which the “pre-steady-state target cleavage rate” value under setting [1] came to 0.831 ± 0.055 and the “pre-steady-state target cleavage rate” value under setting [2] was 0.0575 ± 0.012.

For AGGACCGACAGCUUGCAUAGUAUUUAGUUA, the “pre-steady-state target cleavage rate” value runs as follows: under setting [1], 1.21 ± 0.058; under setting [2], 0.0903 ± 0.017.

As to UCCUCCUACAGCCUGCAUAGUAUUUAGUUA, the “pre-steady-state target cleavage rate” value was 1.18 ± 0.038 under setting [1] and 0.056 ± 0.0094 under setting [2].

Regarding UGGACCUACAGCUUACAUAGUAUUUAGUUA, the “pre-steady-state target cleavage rate” value runs as follows: under setting [1], 1.53 ± 0.079; under setting [2], 0.0508 ± 0.0082.

Regarding UCCUGGAUGAGCUUGCUUAGAAUUUAGUUA, the “pre-steady-state target cleavage rate” value was determined as 0.0359 ± 0.0063 under setting [1] and 0.00574 ± 0.0024 under setting [2].

On to UCGUCCUACAGCUUGCAUAGUAUUUAGUUA, for which the “pre-steady-state target cleavage rate” value came to 1.42 ± 0.041 under setting [1] and 0.0638 ± 0.0093 under setting [2].

Regarding UCGACCUACAUGCUUGCAUAGUAUUUAGUUA, the “pre-steady-state target cleavage rate” value amounted to 0.913 ± 0.037 under setting [1] and 0.0554 ± 0.012 under setting [2].

On to AGGACCUACAGCUUGGAUAGUAUUUAGUUA, for which the “pre-steady-state target cleavage rate” value was 1.67 ± 0.052 under setting [1] and 0.0813 ± 0.013 under setting [2].

For UCCUGGAACAGCUUGCAUAGCUAUUUAGUUA, the “pre-steady-state target cleavage rate” value under setting [1] came out at 0.0102 ± 0.0047.

As to UCCACCUACAGCUUAGCAUAGUAUUUAGUUA, the “pre-steady-state target cleavage rate” value reads like this: under setting [1], 1.02 ± 0.03; under setting [2], 0.0144 ± 0.0034.

On to UCCUGCUACUCGUUGCAUAGUAUUUAGAAA, for which the “pre-steady-state target cleavage rate” value under setting [1] came out at 0.0557 ± 0.014.

On to UGGACCAACAGCUUGCUUAGUAUUUAGUUA, for which the “pre-steady-state target cleavage rate” value by setting is: under setting [1], 1.64 ± 0.092; under setting [2], 0.0497 ± 0.01.

AGGUCCUACAGCUUGCAUAGUAUUUACAAA: the “pre-steady-state target cleavage rate” value by setting is: under setting [1], 0.428 ± 0.076; under setting [2], 0.00841 ± 0.003.

In the case of UCCUGCUACAGCUUGGUAAGUAUUUAGUUA, under setting [1], the “pre-steady-state target cleavage rate” value came to 0.0624 ± 0.011.

For the sequence UCCACCUACAGCUUGCUUAGUAUAUAGUUA, the “pre-steady-state target cleavage rate” value under setting [1] came out at 0.357 ± 0.027 and the “pre-steady-state target cleavage rate” value under setting [2] came to 0.0111 ± 0.0025.

Regarding UCGAGGUACAGCUUGCAUAGUAUUUAGUUA, the “pre-steady-state target cleavage rate” value is 1.04 ± 0.066 under setting [1] and 0.0604 ± 0.0095 under setting [2].

UGGUCCUACAGCAUGCAUAGUAUUUAGUUA: the “pre-steady-state target cleavage rate” value under setting [1] was determined as 1.19 ± 0.061 and the “pre-steady-state target cleavage rate” value under setting [2] amounted to 0.0657 ± 0.014.

Take UGGACCUUCAGCUUGCUUAGUAUUUAGUUA: the “pre-steady-state target cleavage rate” value stood at 1.49 ± 0.09 under setting [1] and 0.0441 ± 0.011 under setting [2].

Regarding UGGACCUACAGCUUGCAUAGUAUUUCAGUUA, the “pre-steady-state target cleavage rate” value is, setting by setting: under setting [1], 0.468 ± 0.06; under setting [2], 0.0318 ± 0.0065.

For the sequence UGGUCCUACAGCUUGCAAAGUAUUUAGUUA, the “pre-steady-state target cleavage rate” value came out at 1.13 ± 0.04 under setting [1] and 0.0413 ± 0.0067 under setting [2].

Regarding UCCUCCUACAGCUUGCUAAGUAUUUAGUAA, under setting [1], the “pre-steady-state target cleavage rate” value came to 0.066 ± 0.012.

With UCCUGGAACAGCUUGGAUAGUAUUUAGUUA, the “pre-steady-state target cleavage rate” value was 1.18 ± 0.043 under setting [1] and 0.0808 ± 0.015 under setting [2].

Source of the values: the supplement of paper PMC10338343.
